MmCpn inh = Inhibitors of TCP-1 ring complex (TRiC) of Methanococcus maripaludis (MmCpn): qHTS; AID 504842, 2011; purified Mm-Cpn ATPase, ADP Transcreener TR-FRET; 330,000 tested, 0.031% active; Potency, µM (titrated, usually from 76.9 µM), for the others: at the highest dose activity, negative = inhibition, most hits filed as inhibitors; also: % is scaled to controls: 0 for no effect and ±100 for the full control effect; nearly all actives have a fitted effect of over 80% in size
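Eu-cryptate anti-ADP/ADP-d2 competition gives a ratio inversely related to ADP. Enzyme at 25 nM was pre-exposed to compound for 10 min, then given 10 uM ATP for 30 min, 37°C throughout.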
Abeta rescue = qHTS for compounds that reverse cellular toxicity of Amyloid beta (A-beta) peptide in yeast: Primary Screen | AID 1347071, 2019 | Potency, µM (doses to about 46.1 µM), actives largely listed as activators | yeast expressing A-beta42, growth rescue, OD600, 48 h; response scale: 0% DMSO, 100% iron-clioquinol control | 410,000 tested, 0.063% active; also: nearly all actives have a fitted effect of over 55% in size
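Yeast A-beta toxicity model in growth medium with pinned compounds, 48 h at 30 C; growth read as absorbance at 600 nm. Normalized to FeCl3/clioquinol equimolar mix (positive) and DMSO (negative).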
aSyn rescue = qHTS of alpha-syn Inhibitors | Yeast expressing alpha-synuclein, growth rescue, BacTiter-Glo, 24 h | Potency, µM (highest dose often 46.1 µM), for the others: at the highest dose growth rescue (activation), most hits filed as activators | 370,000 tested, 0.14% active; also: % of control where 0% means no effect; nearly all actives have a fitted effect of over 65% in size
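Rescue of yeast growth: cells expressing toxic alpha-synuclein, induced in galactose at OD600 0.02, incubated with compound 24 h at 30 C. ATP luminescence quantified growth; inhibitors of toxicity appear as activators.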
ClpP mod = qHTS Assay for Activators of ClpP; purified B. subtilis ClpP, FRET peptide cleavage, 20 min; Potency, µM (doses to about 57.5 µM), for inactives: at the top dose activity change, negative = active; 340,000 tested, 1.9% active; ATP-dependent Clp protease proteolytic subunit (Bacillus subtilis (strain 168)), P80244; AID 651965, 2013; active = well fitted falling curve with a large enough effect; inconclusive = small, poorly fitted or top-dose-only effect; inactive = no such curve, though single readings can be large or run the other way; also: the source files actives as falling curves though it sought activators and does not explain the sign; nearly all actives have a fitted effect of over 65% in size
Target sequence (P80244 whole entry, looked up): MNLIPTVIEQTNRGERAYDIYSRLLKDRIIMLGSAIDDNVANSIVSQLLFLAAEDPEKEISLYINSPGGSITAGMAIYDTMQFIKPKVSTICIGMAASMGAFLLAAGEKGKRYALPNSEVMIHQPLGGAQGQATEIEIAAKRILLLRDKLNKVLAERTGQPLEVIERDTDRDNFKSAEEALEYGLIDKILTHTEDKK
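Purified B. subtilis ClpP, 10 microg/mL final in Tris/HCl pH8 with KCl, BSA, glycerol and Tween-20, cleaved an Abz/nitrotyrosine-quenched decapeptide. Fluorescence (ex 320, em 430) was read at 0 and 20 min at room temperature. Delta was normalized to 5.8 microM ADEP and DMSO/no-enzyme controls.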
FUS yeast rescue = qHTS for Suppressors of FUS Proteinopathy: Primary screen using FUS-linked yeast assay; S. cerevisiae FUS-expressing, growth rescue, OD600, 24 h; Potency, µM (titrated, usually from 76.6 µM), most hits filed as activators; 390,000 tested, 0.24% active; AID 1347120, 2019;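 also: plate controls were DMSO vehicle for no effect and reference control for full effect; nearly all actives have a fitted effect of over 55% in size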
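Galactose (2%) drives FUS expression in yeast precultured in raffinose; seeding density OD 0.005. Test compounds incubated 24hr at 30C and 99% humidity before absorbance at 600 nm was measured.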
TDP-43 yeast inh = qHTS of TDP-43 Inhibitors; AID 652104, 2013; Potency, µM (series often up to 46.1 µM), for the others: top-dose growth rescue (activation), most hits filed as activators; TDP-43 expressing yeast growth rescue, BacTiter-Glo, 24 h; 410,000 tested, 1.8% active; also: % of control where 0% means no effect; nearly all actives have a fitted effect of over 50% in size
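Readout is BacTiter-Glo luminescence of cell growth, so inhibitors register as activators. TDP-43-expressing yeast at OD600=0.02 in galactose medium, after raffinose pregrowth to mid-log, were incubated with compound for 24 hr at 30 deg C.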
* = called active by the depositor; i = inactive; ? = inconclusive; nt = no result shown; [ ] = remark or other dose. In the library only some 3.6% were active in any assay of this set; here they are far more common. Unless noted, calls follow the shape of the dose curve; as a rule, active = well fitted curve in the direction sought with a large enough effect; inconclusive = small, poorly fitted or top-dose-only effect, or another doubt; inactive = no such curve, though single readings can be large; an effect the other way counts as inactive or inconclusive. Potency is read from the fitted curve at half-maximal effect.

SMILES	MmCpn inh	Abeta rescue	aSyn rescue	ClpP mod	FUS yeast rescue	TDP-43 yeast inh
Cc1ccc(/C=C(\NC(=O)c2ccc(C)cc2)c2nc(=S)[nH][nH]2)cc1	-1.8%	i	27.8%	-4.7%	i	20µM*
C(=Nc1cccnc1)c1ccnc2ccccc12	nt	nt	4.1%	4.5%	nt	nt
Cc1ccc(Cl)cc1-n1c(CCC(=O)O)ccc1-c1cccs1	nt	i	nt	-7.5%	i	12.6µM*
CC(NC(=O)OC(C)(C)C)C(=O)Oc1cc2oc(=O)cc(-c3ccccc3)c2cc1Cl (centres undefined)	-3.0%	i	16.7%	-19.0%	nt	4.47µM*
O=C1c2[nH]nc(-c3ccccc3O)c2C(c2ccc(F)cc2)N1Cc1ccco1 (centres undefined)	1.5%	i	5.5%	-2.3%	44.7µM*	26.6%
Cc1cccc(Oc2ccc3c(c2)Oc2ccccc2NC3=O)c1	nt	i	nt	-1.0%	i	22.3%
C[C@@H](CO)N(CCc1cn(Cc2ccccc2)nn1)S(=O)(=O)c1ccccc1Br	nt	nt	nt	nt	i	nt
CCc1ccccc1Oc1nc(NC(C)C)nc2ccsc12	nt	i	-16.3%	?	i	20µM*
COc1ccccc1/C=c1/[nH]c(=O)/c(=C\c2ccccc2OC)[nH]c1=O	nt	nt	nt	-0.9%	nt	nt
CC(C)C(=O)OCCCN1CCC2(CCC(c3ccccc3)CC2)C1=O (centres undefined)	nt	nt	nt	nt	i	nt
O=C(Cn1c(=O)cnc2ccccc21)Nc1ccccc1N1CCOCC1	-1.3%	i	-6.7%	-4.7%	i	-5.3%
O=C(NCC(c1ccco1)S(=O)(=O)c1ccc(Cl)cc1)c1ccc(C(F)(F)F)cc1 (centres undefined)	nt	i	nt	-0.6%	i	15.8µM*
CCOC(=O)[C@]12CCCC=C1N(Cc1ccco1)C(=O)[C@H](CC(=O)N1CCC(c3ccccc3)CC1)C2	nt	i	2.0%	0.0%	i	14.1%
CC(C)CN(CCCNC(=O)CN1N=C(c2ccccc2)CCC1=O)CC(C)C	nt	i	nt	1.0%	i	-2.4%
CCc1nc(N2CCCC2)c(C#N)c2c1CCCC2	0.4%	i	6.7%	20µM*	i	7.7%
Cc1ccc(C)c(S(=O)(=O)NC(C)C(=O)Nc2ccc(-c3nc4ccccc4s3)cc2)c1 (centres undefined)	-8.0%	i	-1.6%	31.6µM*	nt	18.8%
COc1ccc(NC(=O)N2CCCc3ccccc32)cc1	0.4%	i	-0.8%	-0.2%	i	16.3%
COC(=O)[C@]1(CC(C)C)N[C@H](c2ccc(-c3ccc(F)cc3)c(OC)c2)[C@@H]2C(=O)N(C)C(=O)[C@@H]21	-8.5%	i	-7.1%	4.0%	28.2µM*	29.7%
COc1ccc(-c2noc(=O)n2Cc2ccccc2F)cc1	-2.1%	i	5.6%	-0.9%	i	12.6µM*
CCOc1ccc(-c2nnc3ccc(SC(C)C)nn23)cc1	1.1%	i	-6.7%	-2.1%	i	15.8µM*
O=C(O)CCc1ccc(-c2ccc(Cl)cc2)n1CCC(=O)O	0.7%	i	26.5%	-4.7%	i	4.2%
Cc1cccc(C(=O)Nc2nc3ncccn3c2-c2ccc(F)cc2)c1	nt	nt	nt	nt	i	nt
O=C(CSc1nnc(CNC(=O)c2ccc(F)cc2)o1)NCc1ccccc1Cl	2.5%	i	0.8%	0.9%	nt	19.6%
Cn1nccc1-c1coc2c(C(=O)NCC3CCOCC3)cccc12	nt	i	-9.9%	-4.5%	i	12.8%
CCCc1cc(N2CCN(C(=O)c3ccco3)CC2)n2c(nc3ccccc32)c1C#N	-2.7%	i	-6.6%	35.5µM*	i	-0.9%
SMILES	MmCpn inh	Abeta rescue	aSyn rescue	ClpP mod	FUS yeast rescue	TDP-43 yeast inh
C=Cc1ccc(Cn2c(=O)n(-c3ccccc3C)c(=O)c3c4c(sc32)CN(C(C)=O)CC4)cc1	nt	i	nt	-4.4%	?	?
CCCCCCCCCC[n+]1cccc2cc(Cl)ccc21	nt	nt	-13.1%	-3.1%	nt	nt
COc1cc(-c2noc(C)c2C#CCCN2C(=O)c3ccccc3C2=O)cc(OC)c1OC	nt	nt	nt	18.8%	nt	nt
CC(=O)Nc1ccc(NCN2C(=O)C3C4CCC(C4)C3C2=O)cc1 (centres undefined)	-1.0%	i	3.7%	-2.0%	i	25.1µM*
O=C(Nc1nc(-c2cc3ccccc3oc2=O)cs1)c1ccco1	-1.6%	i	-7.5%	1.0%	i	3.55µM*
COc1cc(C(=O)Nc2ccc(Oc3ncnc4sc(-c5ccccc5)cc34)cc2)cc(OC)c1OC	-1.0%	i	-11.1%	-2.6%	nt	?
Cc1cccc(C2C=C(c3ccc(F)cc3)Nc3nc4ccccc4n32)c1 (centres undefined)	nt	i	nt	-2.1%	i	31.6µM*
Cc1cn2c(=O)c(S(=O)(=O)NCc3ccccc3Cl)c(C)nc2s1	nt	i	nt	15.8µM*	i	8.4%
Cc1cccc(CSc2cccc3cccnc23)c1	-0.3%	i	1.6%	?	i	17.8µM*
Fc1ccc(NC(=S)NCc2ccccc2Cl)cc1	0.4%	?	3.5%	-1.5%	i	-7.4%
O=c1c2ccccc2nnn1Cc1ccccc1	-0.4%	i	8.9%	0.9%	i	17.8µM*
O=C(O)c1cccc2c1C(=O)N(CC1CCCO1)C2 (centres undefined)	-7.2%	i	0.5%	nt	i	18.2%[9.22 µM]
CCOC(=O)N1CCN(/[N+]([O-])=N/OCOC)CC1	nt	nt	-0.5%	nt	nt	nt
Cc1cccc(N2C(S)=C(C#N)C(=O)NC23CCCCC3)c1	0.4%	i	8.1%	2.4%	nt	-24.6%
O=C(CSc1nnc2ccc3ccccc3n12)Nc1ccccc1Cl	nt	i	nt	-2.7%	i	17.8µM*
CCCCc1nn2c(=O)cc(COC(=O)c3ccccc3NC(=O)c3ccccc3OC)nc2s1	nt	i	nt	-5.3%	i	2.6%
O=C(CN1N=C(c2ccc(Cl)cc2)CCC1=O)NCCc1ccc(Cl)cc1	nt	?	nt	0.7%	?	22.4µM*
Cc1ccc(-c2ccccc2)n1-c1cccc(C(=O)O)c1	0.3%	i	-11.0%	-16.4%	i	35.5µM*
CSc1ccccc1-n1nnnc1SCc1ccccc1	2.6%	i	0.1%	1.1%	i	12.6µM*
COc1ccc(-c2csc(NC(=O)c3ccc(S(=O)(=O)N4CCc5ccccc5C4)cc3)n2)c(OC)c1	50.1µM*	i	-2.0%	-6.4%	nt	-5.4%

Screening results: PubChem BioAssay, National Center for Advancing Translational Sciences (NCATS)
